The whole screen tested about 48,000 compounds, of which about 13,000 (27%) showed an effect of 50% or more. The list shows a part of the results.
System: Wolbachia pipientis
Test: Anti-Wolbachia Cell-Based Screen
Type: functional
Parameters: scale not given: in the data most compounds retested in dose-response had high values
Conditions: 5 µM

| Compound | Percent Effect [%] |
| --- | --- |
| Cc1cccc(CN2C[C@@H]3CN(C4CCOCC4)C[C@@H]3C2=O)c1.O=C(O)C(F)(F)F | 2.907 |
| Cc1ncccc1NC(=O)[C@@H]1C[C@@H]2CCN(Cc3cccs3)C[C@H]2O1.O=C(O)C(F)(F)F.O=C(O)C(F)(F)F | -1.319 |
| CN(C)C1CCN(Cc2cnc(S(C)(=O)=O)n2CC2CCCCC2)C1 (stereo not drawn) | -18.29 |
| COc1ccc(-n2ccc(CNCc3cccc(OC)c3)n2)cc1 | -0.2636 |
| NC(=O)C1CN(C(=O)Nc2cc(Cl)cc(Cl)c2)CCO1 (stereo not drawn) | -5.843 |
| CN(c1ccc2ccccc2c1)S(=O)(=O)c1cc(C(=O)O)cs1 | 28.59 |
| COC(=O)c1ccc(S(=O)(=O)N(C)CC(N)=O)c(Cl)c1 | -3.285 |
| Cn1nc2c(cc1=O)CN(Cc1nc(C(C)(C)C)no1)CC2 | 5.069 |
| N#CCCN(CCC#N)C(=O)CN1CCCC1Cc1cccc(F)c1 (stereo not drawn) | -4.236 |
| c1cc(CN2CCC(Cc3noc(C4CC4)n3)CC2)c2c(c1)OCO2 | 85.87 |
| COc1ccc(OC)c(CN(C)c2nc3c(cnn3C)c(=O)[nH]2)c1 | -18.11 |
| CC(C)c1noc(CN2CCCN(Cc3cccs3)CC2)n1 | 67.59 |
| CN(Cc1ncnn1C)C(=O)CCn1ccc2ccccc21 | -15.17 |
| Cc1occc(=O)c1OCc1noc(C(=O)NC2CCCC2)n1 | 110.2 |
| O=C(CN1CC(n2cccn2)C1)NCCc1ccc(F)cc1 | 97.63 |
| O=C(Cn1ccnc1)N1C[C@@H]2CC[C@H](Oc3ccccc3F)[C@@H]2C1 | 91.22 |
| Cc1noc(C)c1CNC[C@@]1(COc2cccnc2)C[C@@H](O)[C@@H](O)C1.Cl.Cl | -8.065 |
| Cc1ccc(OCC2CCCN(c3cc(C(N)=O)ccn3)C2)cc1 (stereo not drawn) | 0.1163 |
| O=C(COc1cccc(F)c1)N1CCCCC1c1ccn2ccnc2n1 (stereo not drawn) | 137.7 |
| Cn1c(SCC(O)COCc2ccc(Cl)cc2)nnc1C1CC1 (stereo not drawn) | -3.183 |
| CCN1CCCC1CNCc1cc2ccccc2[nH]c1=O (stereo not drawn) | 105.7 |
| Cc1nc(C)n(CC2CCCN(CCc3ccccn3)C2)n1 (stereo not drawn) | -0.6255 |
| COCCNC(=O)C1CN(Cc2nccs2)Cc2ccnn2C1.O=C(O)C(F)(F)F.O=C(O)C(F)(F)F (stereo not drawn) | -2.959 |
| CS(=O)(=O)Cc1nc(CN2CCCc3sccc3C2)cs1 | 11.89 |
| CCc1cc(C(C)Nc2nc(-c3cccnc3)nc3c2CNC3)on1 (stereo not drawn) | -7.07 |
| COC(=O)c1ccc(NC(C)c2ccc3c(c2)NC(=O)CO3)nn1 (stereo not drawn) | 109.1 |
| Cn1nc(Cn2cccn2)c2c1CN(C1CCOCC1)C2.O=C(O)C(F)(F)F | 2.859 |
| CN(Cc1ccccc1)CC(O)Cn1cnc2ccsc2c1=O (stereo not drawn) | -0.02665 |

From ChEMBL document CHEMBL3988442, “University of Dundee, Small-Polar-MMV Screening Library” (2021)
